The campaign covered roughly 320,000 compounds. About 3,300 (1%) were called active. Only a selection was taken, and actives are over-represented in it overall. Values without a mark were called inactive.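 How the source made its calls: active means every valid replicate shows activation above 250% relative to neutral control wells; inactive means the rest, any valid replicate at or below 250%.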

This passage reports growth rescue results from PubChem BioAssay AID2716 (Broad Institute, 2010).

The nature of this assay: restored growth of temperature-sensitive Mot1-301 yeast – S. cerevisiae, ATP luminescence, 38.5C, SUMOylation pathway inhibitor project, primary screen (AID 2716).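 Further: OY570 slx delta 5 strain wells were the positive control but not used for scaling.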 The settings on record: S. cerevisiae Mot1-301 growth rescue, at 18.8 µM, stronger effect = higher value, percent above DMSO median, 100 means doubled.
With `CC1(c2ccccc2)NC(=O)N(CC(=O)Nc2cc(Cl)ccc2N2CCOCC2)C1=O` (configuration not stated), the growth rescue was 268%.
On to `Cc1cccc(C)c1NC(=O)C(c1ccccc1)N1CC(=O)Nc2ccccc21` (configuration not stated), for which the growth rescue is 8.11%.
As for `O=C1CCC/C(=N\NC(=O)NC2CCCCC2)C1`, the figure is -14.5%; as for `CCCc1c(C(=O)N/N=C(\C)CCc2ccc(OC)cc2)nnn1-c1nonc1N`, 3.62%; as for `COC(=O)c1cccc(N(C(=O)CNC(=O)c2cccs2)C(C(=O)NCC2CCCO2)c2ccc(OC)c(OC)c2)c1` (configuration not stated), -4.04%.
Consider `CC(C)CCNc1nc(N2CCCC2)c2c(c1C#N)CCN(C)C2`, for which the growth rescue is -30.6%.
As for `CCCCc1c(O)nc2n(c1=O)CCS2`, the growth rescue was -12.2%.
Consider `O=c1ccn(Cc2ccccc2Cl)cc1`, for which the growth rescue is 1.62%.
As for `CCOC(=O)c1c(C)nn(-c2ncccc2NC(=O)CCC(=O)O)c1C`, the figure is -17.7%.
With `O=C(Cn1c(=O)sc2ccccc21)Nc1ccc2c(c1)OCCO2`, the growth rescue is 284% (active).
To `COc1ccc(C(=O)COC(=O)CN2C(=O)C3CC=CCC3C2=O)c(OC)c1` (configuration not stated) belongs 9.86%.
As to `C=CCC(NCCCO)c1cccc(OC)c1OC` (configuration not stated), the growth rescue was 1100% (active).
Turning to `CC(=O)c1ccc(NC(=O)CSc2nc3ccccc3c(=O)n2CCCN2CCOCC2)cc1`, the growth rescue is -18.7%.
Take `COc1ccc(OC)c(C(=O)NC(CC(N)=O)c2ccc(N3CCC(N4CCCCC4)CC3)c([N+](=O)[O-])c2)c1` (configuration not stated): the growth rescue is -11.8%.
As for `CCOc1ccc(OCC(=O)OC(C)C(=O)NC2CCCCC2C)cc1` (configuration not stated), the figure is 4.11%; as for `CCc1cc2c(=O)c(-c3ccon3)c(N)oc2cc1OC`, -11.8%; as for `O=C(CSc1nnc(-c2ccccn2)n1-c1ccccc1)Nc1ccc2c(c1)OCO2`, 354% (active).
As for `COc1ccc(S(=O)(=O)NC(C)C(=O)Nc2cccc([N+](=O)[O-])c2)cc1` (configuration not stated), the figure is -16.6%; as for `CCCCC(=O)N/N=C(\C)CC(=O)Nc1cc(Cl)ccc1OC`, 1520% (active); as for `C/C(=N\NC(=O)C1(C)CC1(Br)Br)c1ccc(C)cc1C` (configuration not stated), 8.98%.
As for `CCN1CCCC1CNC(=O)Cn1cnc2ccc(S(=O)(=O)N3CCC(C)CC3)cc2c1=O` (configuration not stated), the growth rescue is 572% (active).
For the compound `CCCCN(C(=O)c1nn(C)c(=O)c2ccccc12)c1c(N)n(CCC)c(=O)[nH]c1=O`, the growth rescue was -14.8%.
Take `CCN(C(=O)CSc1nc(N)cc(=O)[nH]1)C1CCS(=O)(=O)C1` (configuration not stated): the growth rescue was 5.44%.
For the compound `CC1(C)SC2C(NC(=O)COc3ccccc3)C(=O)N2C1C(=O)O` (configuration not stated), the growth rescue is 3.56%.
To `Cc1ccc(S(=O)(=O)CCC(=O)OCc2ccccc2)cc1` belongs -4.25%; to `O=C1CCC(=O)N1CCOP1(=O)COc2ccccc2OC1`, 402% (active); to `CCNC(=O)CC1C(=O)N(c2ccc(F)cc2)C(=O)N1Cc1cccs1` (configuration not stated), -6.29%.
